We go through 40 molecules from the supplement of paper PMC8047044.

Several values for one entry are separate records, joined by “and”; a condition that tells them apart may be missing. Equal entries are not always repeated. Structures can show the parent of a compound that is named as a salt.

This test concerns Neuro-2a. In words: neurite formation score, plate-normalized to DMSO control mean 5.04 (score (0-8 scale)); higher = more or longer neurites. The note with it: 0.1 µM. The method, then:
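Neuro-2a mouse neuroblastoma cells in PLL-coated 96-well plates were pre-treated for 1 h in DMEM(+) with each kinase inhibitor at 0.1 µM, then switched to serum-free DMEM(-) with inhibitor to induce neurite outgrowth and fixed about 2-3 h later. Three blinded observers scored neurite formation from 0 (no neurites) to 8 (long neurites on almost all cells).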
Turning to `Cc1[nH]c(/C=C2\C(=O)Nc3ccc(S(=O)(=O)N(C)c4cccc(Cl)c4)cc32)c(C)c1C(=O)N1CCN(C)CC1`, the neurite formation score turned out to be 5.04.
For `Cn1c(=O)n(-c2ccc(C(C)(C)C#N)cc2)c2c3cc(-c4cnc5ccccc5c4)ccc3ncc21` the value was 5.21.
In turn, `COc1cc(Nc2c(C#N)cnc3cc(OCCCN4CCN(C)CC4)c(OC)cc23)c(Cl)cc1Cl` [Bosutinib (SKI-606)] gave a neurite formation score of 2.71.
Take `N=C(N)NC(=N)NCCc1ccccc1` [Phenformin HCl]: the neurite formation score was 4.76.
In the case of `c1ccc2c(-c3cnn4cc(-c5ccc(N6CCNCC6)cc5)cnc34)ccnc2c1` it was 2.42 and 4.42; in that of `Cc1ccc(F)c(NC(=O)Nc2ccc(-c3cccc4[nH]nc(N)c34)cc2)c1` [Linifanib (ABT-869)], 3.76; in that of `CNC(=O)c1ccc(C)c(-n2c(C)cc(OCc3ccc(F)cc3F)c(Br)c2=O)c1`, 2.21.
In the case of `C#Cc1cccc(Nc2ncnc3cc(OCCOC)c(OCCOC)cc23)c1` [Erlotinib Hydrochloride] it was 5.21; in that of `N#C/C(=C\c1ccc(O)c(O)c1)C(=O)NCc1ccccc1`, 4.58; in that of `Cn1cc(-c2ccc3nnc(Sc4ccc5ncccc5c4)n3n2)cn1`, 5.04.
In the case of `CC[C@H](CO)Nc1nc(NCc2ccccc2)c2ncn(C(C)C)c2n1` [Roscovitine (Seliciclib,CYC202)] it was 4.38; in that of `CCCCCCCCCCCCCCCCCC(=O)OC[C@H](CO)OC(=O)CCCCCCCCCCCCCCCCC` [1,2-Distearoyl-sn-glycerol], 5.42.
The molecule `Cc1[nH]c(/C=C2\C(=O)Nc3ccc(S(=O)(=O)Cc4c(Cl)cccc4Cl)cc32)c(C)c1C(=O)N1CCC[C@@H]1CN1CCCC1` had a neurite formation score of 5.04.
For `COc1cc(CCc2cc(NC(=O)c3ccc(N4CC(C)NC(C)C4)cc3)n[nH]2)cc(OC)c1` (stereo not given) the value was 4.21; for `O=S(=O)(NCCNC/C=C/c1ccc(Br)cc1)c1cccc2cnccc12`, 4.75.
The molecule `CC(C)[C@H](CO)Nc1nc(Nc2cccc(Cl)c2)c2ncn(C(C)C)c2n1` [Purvalanol A] gave a neurite formation score of 5.08.
In the case of `O=c1ncn2nc(Sc3ccc(F)cc3F)ccc2c1-c1c(Cl)cccc1Cl` it was 4.92; in that of `COc1cc(Nc2ncc(F)c(Nc3ccc4c(n3)NC(=O)C(C)(C)O4)n2)cc(OC)c1OC` [R406 (free base)], 5.21.
In the case of `O=C1NC(=O)/C(=C/c2cccc(C(F)(F)F)c2)S1` it was 4.92.
In the case of `Cc1[nH]c2ccccc2c1C1=C(NCCc2ccc(F)cc2)C(=O)N(C)C1=O` it was 2.42; in that of `Cc1cn(-c2cc(NC(=O)c3ccc(C)c(Nc4nccc(-c5cccnc5)n4)c3)cc(C(F)(F)F)c2)cn1` [Nilotinib(AMN-107)], 5.21.
`COc1cc(Nc2ncc(F)c(Nc3ccc4c(n3)N(COP(=O)(O)O)C(=O)C(C)(C)O4)n2)cc(OC)c1OC` [Fostamatinib (R788)] had a neurite formation score of 3.76.
In the case of `O=C(Nc1c[nH]nc1-c1nc2ccc(CN3CCOCC3)cc2[nH]1)NC1CC1` it was 5.92.
In the case of `O=c1oc2c(O)c(O)cc3c(=O)oc4c(O)c(O)cc1c4c23` [Ellagic acid] it was 4.42; in that of `Cc1cc(O)c2c(c1)C(=O)c1cccc(O)c1C2=O` [Chrysophanol], 4.76.
As to `Cc1cc(Nc2ncc(Cl)c(Nc3ccccc3S(=O)(=O)C(C)C)n2)c(OC(C)C)cc1C1CCNCC1`, the neurite formation score stood at 5.21.
For `NC(=O)c1ccc2nc(-c3ccc(Oc4ccc(Cl)cc4)cc3)[nH]c2c1` the value was 5.25; for `C=CC(=O)Nc1cccc(Sc2nc(Nc3ccc(N4CCN(C)CC4)cc3)ncc2Cl)c1`, 4.71; for `COc1cc2/c(=N/c3ccc(Br)cc3F)nc[nH]c2cc1OCC1CCN(C)CC1` [Vandetanib (ZD6474)], 5.09.
In the case of `Cc1cc2c(F)c(Oc3ncnn4cc(OC[C@@H](C)O)c(C)c34)ccc2[nH]1` it was 4.38; in that of `Oc1cc(O)cc(/C=C/c2ccc(O)c(O)c2)c1` [Piceatannol], 4.75.
For `CCC[C@H](NC(=O)/C(C#N)=C/c1cccc(Br)n1)c1ccccc1` the value was 4.21; for `COc1cc2ncnc(Nc3ccc(O)cc3)c2cc1OC`, 4.25.
Take `CNC(=O)c1nn(C)c2c1C(C)(C)Cc1cnc(Nc3ccc(N4CCN(C)CC4)cc3)nc1-2`: the neurite formation score was 4.58.
In the case of `COc1cc(N2CCOCC2)ccc1Nc1ncc(F)c(Nc2ccccc2NS(C)(=O)=O)n1` it was 4.75.
For `Cc1ccc([N+](=O)[O-])cc1S(=O)(=O)N(C)/N=C/c1cnc2ccc(Br)cn12` the value was 3.08; for `S=C(NCc1ccc2c(c1)OCO2)N1CCN(c2ncnc3c2oc2ccccc23)CC1` [Amuvatinib (MP-470, HPK 56)], 4.92; for `CNC(=O)c1cccc(-c2ccc3c(N4CCOC[C@@H]4C)nc(N4CCOC[C@@H]4C)nc3n2)c1`, 4.58.
In the case of `CN(C)CCSSCCNC(=O)C1CCN(C(=O)CSc2ccc(Cl)cc2)CC1` it was 4.58; in that of `CCn1c(=O)c(-c2ccc(-c3cncs3)cc2Cl)cc2cnc(Nc3ccc(N4CCN(C)CC4)cc3)nc21`, 4.25.
